Hit rate of the full screen: of about 5,500 compounds, about 2,000 (36%) were called active. Not shown: some 18% with an inconclusive outcome. The list shows a part of the results. Unmarked numbers belong to inactive results. Rule as the data show it: active = normalized growth mostly below about 0.91 (no sharp cut-off); inconclusive = no clear call, values can overlap the other calls; inactive = mostly above about 0.92.
Assay: chemical genetic growth profiling, strain panel (AID 1159580);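 also: tested at 20 µM; growth read once vehicle control cultures reached saturation at 30 °C; 1 = growth at the plate median or of vehicle wells; lower values mean less growth of the strain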
Details: S. cerevisiae deletion strains, growth OD

For `Cc1onc(-c2c(F)cccc2Cl)c1C(=O)ON=C1C2CC3CC(C2)CC1C3`, which normalized growth (locus YAR019C, strain CDC15, stronger effect = lower value) is on record?
The normalized growth was 1.06.

What about the normalized growth (locus YBL105C, strain PKC1, stronger effect = lower value) of the same molecule?
Its normalized growth is 1.11 [resistant] (active).

And the normalized growth (locus YBR135W, strain CKS1, stronger effect = lower value)?
The normalized growth was 1.09 [resistant] (active).

What about the normalized growth (locus YBR136W, strain MEC1, stronger effect = lower value) of the same molecule?
Its normalized growth is 1.08 [resistant] (active).

What about the normalized growth (locus YBR160W, strain CDC28, stronger effect = lower value) of the same molecule?
The normalized growth was 1.08 [resistant] (active).

What about the normalized growth (locus YDL017W, strain CDC7, stronger effect = lower value) of the same molecule?
Its normalized growth is 1.08 [resistant] (active).

And the normalized growth (locus YDL028C, strain MPS1, stronger effect = lower value)?
Its normalized growth is 1.08 [resistant] (active).

And the normalized growth (locus YDL101C, strain DUN1, stronger effect = lower value)?
The normalized growth was 0.97.

And the normalized growth (locus YDL108W, strain KIN28, stronger effect = lower value)?
The normalized growth was 1.09 [resistant] (active).

And the normalized growth (locus YDL132W, strain cdc53, stronger effect = lower value)?
The normalized growth was 1.06.

What about the normalized growth (locus YDL214C, strain PRR2, stronger effect = lower value) of the same molecule?
Its normalized growth is 0.955.

And the normalized growth (locus YDR052C, strain DBF4, stronger effect = lower value)?
Its normalized growth is 0.997.

What about the normalized growth (locus YDR054C, strain cdc34, stronger effect = lower value) of the same molecule?
The normalized growth was 1.04.

What about the normalized growth (locus YDR226W, strain ADK1, stronger effect = lower value) of the same molecule?
The normalized growth was 1.06 [resistant] (active).

And the normalized growth (locus YDR477W, strain SNF1, stronger effect = lower value)?
The normalized growth was 0.965.

And the normalized growth (locus YER123W, strain YCK3, stronger effect = lower value)?
The normalized growth was 0.939.

What about the normalized growth (locus YER133W, strain GLC7, stronger effect = lower value) of the same molecule?
The normalized growth was 0.979.

What about the normalized growth (locus YFL009W, strain cdc4, stronger effect = lower value) of the same molecule?
The normalized growth was 1.06.

And the normalized growth (locus YFL029C, strain CAK1, stronger effect = lower value)?
Its normalized growth is 1.07.

What about the normalized growth (locus YFR003C, strain YPI1, stronger effect = lower value) of the same molecule?
Its normalized growth is 1.09 [resistant] (active).

And the normalized growth (locus YFR019W, strain FAB1, stronger effect = lower value)?
The normalized growth was 0.967.

What about the normalized growth (locus YFR028C, strain CDC14, stronger effect = lower value) of the same molecule?
The normalized growth was 1.02.

And the normalized growth (locus YGR040W, strain KSS1, stronger effect = lower value)?
Its normalized growth is 0.953.

And the normalized growth (locus YGR052W, strain FMP48, stronger effect = lower value)?
Its normalized growth is 0.974.

What about the normalized growth (locus YGR092W, strain DBF2, stronger effect = lower value) of the same molecule?
The normalized growth was 0.982.

What about the normalized growth (locus YHR030C, strain SLT2, stronger effect = lower value) of the same molecule?
Its normalized growth is 0.895.

And the normalized growth (locus YHR079C, strain IRE1, stronger effect = lower value)?
The normalized growth was 0.967.

What about the normalized growth (locus YHR082C, strain KSP1, stronger effect = lower value) of the same molecule?
The normalized growth was 0.981.

And the normalized growth (locus YHR205W, strain SCH9, stronger effect = lower value)?
Its normalized growth is 0.85.

What about the normalized growth (locus YIL147C, strain SLN1, stronger effect = lower value) of the same molecule?
Its normalized growth is 1.1 [resistant] (active).

What about the normalized growth (locus YJL095W, strain BCK1, stronger effect = lower value) of the same molecule?
Its normalized growth is 0.968.

What about the normalized growth (locus YJL128C, strain PBS2, stronger effect = lower value) of the same molecule?
The normalized growth was 1.01.

What about the normalized growth (locus YJL157C, strain FAR1, stronger effect = lower value) of the same molecule?
Its normalized growth is 0.95.

What about the normalized growth (locus YJR016C, strain ILV3, stronger effect = lower value) of the same molecule?
Its normalized growth is 1.04.

What about the normalized growth (locus YJR066W, strain TOR1 (second series), stronger effect = lower value) of the same molecule?
Its normalized growth is 0.924.

What about the normalized growth (locus YJR066W, strain TOR1, stronger effect = lower value) of the same molecule?
The normalized growth was 0.98.

What about the normalized growth (locus YKL048C, strain ELM1, stronger effect = lower value) of the same molecule?
Its normalized growth is 0.968.

What about the normalized growth (locus YKL067W, strain YNK1, stronger effect = lower value) of the same molecule?
Its normalized growth is 0.974.

And the normalized growth (locus YKL101W, strain HSL1, stronger effect = lower value)?
The normalized growth was 0.94.

What about the normalized growth (locus YKL193C, strain SDS22, stronger effect = lower value) of the same molecule?
Its normalized growth is 1.08 [resistant] (active).

What about the normalized growth (locus YKL203C, strain TOR2, stronger effect = lower value) of the same molecule?
Its normalized growth is 0.969.

And the normalized growth (locus YLR113W, strain HOG1, stronger effect = lower value)?
The normalized growth was 0.816 (active).

And the normalized growth (locus YLR133W, strain CKI1, stronger effect = lower value)?
The normalized growth was 0.951.

And the normalized growth (locus YLR403W, strain SFP1, stronger effect = lower value)?
Its normalized growth is 0.894.

And the normalized growth (locus YML070W, strain DAK1, stronger effect = lower value)?
Its normalized growth is 0.934.

What about the normalized growth (locus YMR001C, strain CDC5, stronger effect = lower value) of the same molecule?
The normalized growth was 1.07 [resistant] (active).

And the normalized growth (locus YMR205C, strain PFK2 (second series), stronger effect = lower value)?
Its normalized growth is 0.971.

And the normalized growth (locus YMR277W, strain FCP1, stronger effect = lower value)?
Its normalized growth is 1.06.

What about the normalized growth (locus YNL006W, strain LST8, stronger effect = lower value) of the same molecule?
Its normalized growth is 1.1 [resistant] (active).

What about the normalized growth (locus YNL020C, strain ARK1, stronger effect = lower value) of the same molecule?
Its normalized growth is 0.955.

What about the normalized growth (locus YNL161W, strain CBK1, stronger effect = lower value) of the same molecule?
Its normalized growth is 1.08 [resistant] (active).

And the normalized growth (locus YNL183C, strain NPR1, stronger effect = lower value)?
Its normalized growth is 0.917.

What about the normalized growth (locus YNL207W, strain RIO2, stronger effect = lower value) of the same molecule?
Its normalized growth is 1.03.

What about the normalized growth (locus YNL222W, strain SSU72, stronger effect = lower value) of the same molecule?
Its normalized growth is 1.1 [resistant] (active).

And the normalized growth (locus YNL307C, strain MCK1 (second series), stronger effect = lower value)?
Its normalized growth is 0.953.

What about the normalized growth (locus YOL078W, strain AVO1, stronger effect = lower value) of the same molecule?
The normalized growth was 1.05.

And the normalized growth (locus YOL136C, strain PFK27, stronger effect = lower value)?
Its normalized growth is 0.933.

And the normalized growth (locus YOR061W, strain CKA2, stronger effect = lower value)?
The normalized growth was 0.965.

What about the normalized growth (locus YOR119C, strain RIO1, stronger effect = lower value) of the same molecule?
Its normalized growth is 0.976.

What about the normalized growth (locus YOR231W, strain MKK1, stronger effect = lower value) of the same molecule?
Its normalized growth is 0.9.

What about the normalized growth (locus YOR329C, strain SCD5, stronger effect = lower value) of the same molecule?
Its normalized growth is 1.1 [resistant] (active).

And the normalized growth (locus YPL031C, strain PHO85, stronger effect = lower value)?
Its normalized growth is 0.975.

And the normalized growth (locus YPL153C, strain RAD53, stronger effect = lower value)?
Its normalized growth is 0.959.

What about the normalized growth (locus YPL204W, strain HRR25, stronger effect = lower value) of the same molecule?
Its normalized growth is 0.931.

What about the normalized growth (locus YPL209C, strain IPL1, stronger effect = lower value) of the same molecule?
The normalized growth was 1.09 [resistant] (active).

And the normalized growth (locus YPL256C, strain CLN2, stronger effect = lower value)?
The normalized growth was 0.866.

And the normalized growth (locus YPR025C, strain CCL1, stronger effect = lower value)?
The normalized growth was 1.1 [resistant] (active).

What about the normalized growth (locus YPR106W, strain ISR1, stronger effect = lower value) of the same molecule?
The normalized growth was 1.04.

And the normalized growth (locus YPR111W, strain DBF20, stronger effect = lower value)?
The normalized growth was 1.06.

And the normalized growth (strain NNK1, stronger effect = lower value)?
Its normalized growth is 1.03.

What about the normalized growth (strain TSCII, stronger effect = lower value) of the same molecule?
Its normalized growth is 1.04.

Source: PubChem BioAssay AID1159580 (chemical genetic matrix, 2015)
